Experiments:
Experiment in all cases: PBM binding z-score (relative to random genomic background probes); higher = stronger binding; sequences stand for … in GC…GCGATTGACAGCGTAGAATGAAGG
[1] = system: RARb homodimer (NR concentration 270 nM)
In short: (§1)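 Each nuclear receptor dimer, without ligand, was incubated for 1 h on custom Agilent 4×180K protein-binding microarrays. Binding was detected with antibodies against each partner (one per run), and scanned fluorescence was regression-normalized. The binding z-scores are referenced to random human genomic background probes.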

[2] = system: RARg:RXRa (NR concentration 270 nM, RXRa partner concentration 90 nM)
In short: as §1

[3] = system: RARg homodimer (NR concentration 270 nM)
In short: as §1

[4] = system: RXRa DBDmut IVT, anti-RXR (DBD mutation: RXRa K156A/R161A, NR concentration 90 nM)
In short: as §1

[5] = system: RXRa homodimer (NR concentration 180 nM)
In short: as §1

[6] = system: THRa homodimer (NR concentration 90 nM)
In short: as §1

[7] = system: VDR homodimer (NR concentration 270 nM)
In short: as §1

[8] = system: VDR:RXRa (NR concentration 270 nM, RXRa partner concentration 90 nM)
In short: as §1

[9] = system: THRa:RXRa (NR concentration 90 nM, RXRa partner concentration 90 nM)
In short: as §1

| Sequence | PBM binding z-score [1] | PBM binding z-score [2] | PBM binding z-score [3] | PBM binding z-score [4] | PBM binding z-score [5] | PBM binding z-score [6] | PBM binding z-score [7] | PBM binding z-score [8] | PBM binding z-score [9] |
| --- | --- | --- | --- | --- | --- | --- | --- | --- | --- |
| CCGAGTAGGTTACGTGGGGGCATTCAGTGCGAAT | 2.1 | 2.87 | 2.05 | 1.44 | 2.12 | 1.09 | 2.85 | – | – |
| TCGAGTAGGTTACGGGGTCATTCAGGGATGAAGA | 3.99 | 5.96 | 4.05 | 2.36 | 7.78 | 2.5 | 5.89 | – | – |
| CGTCCAAGGTCAGTGAGGTCAGTGAATGCCGAGT | 5.33 | 5.76 | 6.56 | 3.28 | 4.61 | 4.36 | 5.33 | – | – |
| CCTACTGGGCCATCAGGTGATTGATATCAACGTT | -0.117 | 0.0131 | 0.41 | -0.814 | -0.272 | 0.389 | -0.474 | – | – |
| CGTCCAAGGTCAATGTTAGGTCAGTGAAAGCATT | 5.33 | 7.45 | 6.89 | 3.6 | 5.27 | 3.81 | 2.78 | 4.92 | – |
| CGTCAAAGTTCACCTAAGGTAACGTAAAGCACGC | 4.45 | 5.95 | 6.36 | 4.67 | 5.09 | 3.11 | 4.19 | – | – |
| CCTACTGGGCCACGAAAGGTCCTTGATTCAGTGA | 0.647 | 0.00978 | 0.301 | -0.311 | – | -0.289 | -0.692 | -0.615 | 0.686 |
| GCTTACGGGTCAAAGGTTACAGCATGAATAGAAT | 3.57 | 7.1 | 5.1 | 2.74 | – | 0.157 | 1.75 | 5.69 | 3.93 |
| CGGCCAAGGTCAAAGGTCAGTGAAGAGATGACGG | 5.37 | 9.05 | 8.47 | 3.57 | – | 2.52 | 3.31 | 6.67 | 4.99 |
| CTCGAAAGGGCGTGCTCAGGTGAGTATACCAAAC | 0.741 | 0.917 | 0.829 | 0.316 | – | 0.261 | -0.046 | -0.0475 | 2.23 |
| CTCGAAAGGTCAGTTGAGGTGAGTATACGGATAA | 4.91 | 6.7 | 7.89 | 2.56 | 5.93 | 1.63 | 1.63 | – | – |
| TTACCAAGGTCAGCTGAGGTCGTTGATCCAACTC | 4.61 | 5.52 | 6.14 | 2.79 | 4.69 | 3.51 | 4.14 | – | – |
| CCTTACGGGTCACTCAAGGTTATAGCATCGGAGT | 3.55 | 4.9 | 4.38 | 2.01 | 5.23 | 1.01 | 1.75 | – | – |
| CAAACTAGGTCAAAGGTCAAAGCCGAGCCAACCA | 5.47 | 8.97 | 7.51 | 2.57 | 10.7 | 1.74 | 2.99 | – | – |
| TCTAGTAGGTCACGGAGGTCACACACGACGGGTA | 4.79 | 7.29 | 7.88 | 2.43 | 7.26 | 3.15 | 4.8 | – | – |
| CCTACTGTGCCATTCAGAGGTCATTGATCATATG | 4.39 | 4.2 | 2.75 | 1.79 | – | 2.43 | 3.56 | 4.25 | 3.38 |
| ACTAGTTGGTCAGCTGAGGTAACACACAATTCGG | 1.07 | 0.611 | 0.949 | 0.36 | – | 1.99 | 0.0871 | 0.448 | 3.97 |
| CGAACGAGGTCAGAACAGGACAGTGAAGGATGAT | 3.19 | 4.63 | 4.76 | 3 | 4.37 | 1.37 | 2.1 | 3.67 | – |
| TATTGTAGATCAAAGGTTAAGAAAGCCGAAGCCT | 1.38 | 2.06 | 1.28 | -0.592 | – | -0.344 | 0.214 | 1.54 | 1.37 |
| GCATATAGGTAATTCAAGGTGAAAGTCCGATTGT | 0.847 | 0.546 | 0.26 | 0.583 | 0.756 | 1.67 | 0.292 | 0.627 | – |
| CCGAGTAGGTTACGAGGAGGCATTCAGTGCGAAT | -0.00242 | 0.333 | 0.522 | 0.082 | 0.427 | -0.82 | -0.434 | – | – |
| TTACCAAGGTGACCTGAGGTCGTTGATCCAACTC | 3.13 | 3.18 | 2.35 | 0.664 | 3.64 | 3.94 | 3.65 | 4.87 | – |
| TAGCCTAGGTTATGCGGGCCAGTATAGTGTCGGC | 0.219 | -0.108 | 0.272 | -0.93 | 0.14 | -0.669 | -0.934 | – | – |
| CCTGGCAGGCCAGGGTCACTCAAGCATTTCGCTT | 2.66 | 3.49 | 2.46 | -0.63 | – | 0.655 | 1.3 | 2.52 | 2.96 |
| GATACAGGGTGAGCTAGAGGCCAGAGTATGGAAA | 0.626 | 2.08 | 0.586 | -0.965 | 0.342 | -0.562 | -0.731 | – | – |
| CCTACTGGGCCACGTAAGGTCATTGATTCAGTGA | 3.87 | 3.33 | 3.01 | 0.502 | 3.33 | 4.46 | 2.84 | – | – |
| CAACCTAGGTCACGAAAGGTCAAAGTCGAATGAC | 6.02 | 7.91 | 8.53 | 2.31 | 8.43 | 2.77 | 3.44 | – | – |
| CCTACTGGGCCATTCAGAGGTTATTGATCATATG | 1.19 | 1.1 | 0.495 | 0.368 | – | 0.14 | 0.749 | 0.462 | 0.915 |
| TCGAGTAGGTTACGGCGGCATTCAGGGATGAAGA | 0.0882 | 0.396 | 0.134 | -0.00856 | 0.642 | -0.386 | -0.475 | – | – |
| ACTAGTAGGTCAGCTGAGGTCACACACAATTCGG | 5.47 | 6.45 | 7.1 | 2.43 | 6.29 | 5.63 | 5.23 | – | – |

— the supplement of paper PMC6555819
